Data reported in PubChem BioAssay AID463173 (ICCB-Longwood Screening Facility, Harvard Medical School, 2010).
“And” between values parts separate entries of the source, which are not always exact repeats. Equal entries are not always repeated. Among all 52,000 compounds or so, about 4,300 (8.3%) were called active. The sample holds actives, similar compounds and a random draw of the others, so the mix is not that of the screen. Rule as the data show it: active = survival mostly below about 52% (no sharp cut-off); inactive = mostly above about 56%. Some structures have more than one record in an assay (separate samples or runs), and their calls can disagree.

These compounds were tested on DeltatarO mutant (assay: growth inhibition of S. aureus wild type versus tarO mutant, primary screen, teichoic acid synthesis inhibitors, RN4220, OD600 (AID 463173)). Conditions: OD600, 18 h, stronger effect = lower value, screened at 18.75 µg/mL (by protocol).

Q: O=[N+]([O-])c1ccc(C(c2sc3nc(-c4ccco4)nn3c2O)N2CCN(Cc3ccccc3)CC2)cc1 (configuration not stated) was tested. Which survival did it give?
A: 79% (inactive)

Q: With Cc1ccc(CNC(=O)C2CCN(c3nc4ccc(C)cc4[nH]3)CC2)cc1 as the compound, how does the survival read?
A: 126% (inactive)

Q: How did the survival turn out when CCCn1c(-c2ccc(F)cc2)cnc1SCC(=O)N1CCCCC1C (configuration not stated) was run?
A: 74% (inactive)

Q: With COc1cccc(NC(=O)CSCc2cc(=O)c3ccc(C)c(C)c3[nH]2)c1 as the compound, how does the survival read?
A: 74% (inactive)

Q: CCCCOCc1cc(CN2CCN(c3cccc(Cl)c3)CC2)c(O)c2ncccc12 was tested. Which survival did it give?
A: 83% (inactive)

Q: CCCC(=O)C1=C(O)C(C(=O)OC)C(C)(C)CC1=N (configuration not stated) was tested. Which survival did it give?
A: 95% (inactive)

Q: With Cc1cc2nn(-c3ccc(F)cc3)nc2cc1NC(=O)c1cccc2ccccc12 as the compound, how does the survival read?
A: 68% (inactive)

Q: How did the survival turn out when O=C(NCCCc1nc2ccccc2n1Cc1ccc(Cl)cc1Cl)c1ccco1 was run?
A: 58% (inactive)

Q: For CCc1ccc(C2CC(=O)Nc3cc4c(cc32)OCO4)cc1 (configuration not stated), which survival is on record?
A: 59% (inactive)

Q: For O=C(NCCCN1CCN(c2ccc(F)cc2)CC1)c1sc2ncccc2c1-n1cccc1, which survival is on record?
A: 37% (active)

Q: For O=C(/C(=C\c1ccc(F)cc1)n1ccccc1=O)N1CCCC1, which survival is on record?
A: 102% (inactive)

Q: Which survival does the source give for COC(=O)c1cc2sc(C)cc2n1Cc1ccc(F)cc1Cl here?
A: 76% (inactive)

Q: For Cc1noc(/C=C/c2ccccc2F)c1S(=O)(=O)N1CCC(C(=O)NCc2ccco2)CC1, which survival is on record?
A: 107% (inactive)

Q: With Cc1ccc(NC(=O)CN(Cc2ccccc2)S(=O)(=O)c2ccc3nc(C)sc3c2)c(C)c1 as the compound, how does the survival read?
A: 83% (inactive)

Q: Which survival does the source give for CC(=O)Nc1cc(C(=O)NCc2ccc(C)cc2)ccc1Sc1ccc(C)cc1 here?
A: 96% (inactive)

Q: For CCN(CC)CCCNC(=O)CCc1c(C)nc2c(c1C)c(=O)n(C)c(=O)n2C, which survival is on record?
A: 96% (inactive)

Q: Which survival does the source give for CCOc1ccccc1NC(=O)Nc1nnc(N(C)Cc2ccccc2)s1 here?
A: 53% (active)

Q: Which survival does the source give for O=C(NCc1ccc(F)cc1Cl)c1ccc(CSCc2ccccc2Cl)o1 here?
A: 54% (inactive)

Q: Which survival does the source give for COc1ccc(OC)c(NC(=O)CSC2=Nc3ccccc3C3=NC(CC(=O)NCc4ccc(F)cc4)C(=O)N23)c1 (configuration not stated) here?
A: 52% (active)

Q: How did the survival turn out when COc1ccc(C2=Nn3c([n+](C)c4ccccc43)SC2)cc1 was run?
A: 0% (active)

Q: Which survival does the source give for Cc1ccc(NC(=O)Cc2coc3ccc(C(C)C)cc23)c(C)c1 here?
A: 88% (inactive)

Q: Cc1ccc(-c2onc(C)c2C)cc1S(=O)(=O)Nc1ccc(Cl)cn1 was tested. Which survival did it give?
A: 97% (inactive)

Q: How did the survival turn out when COc1ccc(OCC(=O)NCC(c2ccc(OC)cc2)N2CCCCC2)cc1 (configuration not stated) was run?
A: 79% (inactive)

Q: For COC(=O)c1cnn(-c2ccc(C(=O)Nc3ccc(OC(F)(F)F)cc3)cc2)c1N, which survival is on record?
A: 25% (active)

Q: Which survival does the source give for COc1ccc(NS(=O)(=O)c2ccc3[nH]c4c(c3c2)CCCCC4)cc1 here?
A: 117% (inactive)

Q: Which survival does the source give for CCOc1ccc(OCC)c(-n2cnnn2)c1 here?
A: 71% (inactive)

Q: How did the survival turn out when O=C(NCCCN1CCN(c2ccccc2F)CC1)c1ccc2nc(CCc3ccccc3)oc2c1 was run?
A: 87% (inactive)

Q: How did the survival turn out when CS(=O)(=O)N1CCc2cc(C(=O)N3CCN(c4cccc(Cl)c4)CC3)ccc21 was run?
A: 49% (inactive)

Q: For CCc1ccc(NC(=O)CSC2=Nc3ccccc3C3=NC(CCC(=O)NCc4ccccc4OC)C(=O)N23)cc1 (configuration not stated), which survival is on record?
A: 55% (inactive)

Q: For CCCOc1ccc(C2c3c(-c4ccccc4O)n[nH]c3C(=O)N2CCc2ccccc2)cc1OCC (configuration not stated), which survival is on record?
A: 53% (inactive)

Q: COc1cc(Cl)c(C)cc1NS(=O)(=O)c1c(C)nc2sccn2c1=O was tested. Which survival did it give?
A: 64% (active)

Q: O=C1COc2ccc(-c3cc(-c4ccc(F)cc4)c4c(n3)-c3cc(Cl)ccc3OC4)cc2N1 was tested. Which survival did it give?
A: 88% (inactive)

Q: How did the survival turn out when COc1ccc(/C=C/c2nc(C#N)c(NC3CCCCC3)o2)cc1OC was run?
A: 36% (active)

Q: For CC(=O)c1ccc(Nc2cc(C)nc3nc(Cc4ccccc4)nn23)cc1, which survival is on record?
A: 64% (inactive)

Q: O=C(Nc1ccc(O)c(-c2nc3ccccc3o2)c1)c1sc2ccccc2c1Cl was tested. Which survival did it give?
A: 105% (inactive)

Q: Which survival does the source give for CCOc1ccccc1NC(=O)Cn1c(=O)ccc2cc(S(=O)(=O)N3CCCC3)ccc21 here?
A: 0% (active)

Q: With CCn1c(SCC(=O)OC)nnc1-c1ccc(O)cc1 as the compound, how does the survival read?
A: 99% (inactive)

Q: With COc1ccc(CNC(=O)c2cnn(-c3ccc(F)cc3)c2-n2cccc2)cc1 as the compound, how does the survival read?
A: 89% (inactive)

Q: With CCOc1ccc(CNC(=O)c2cc3ccccn3n2)cc1OC as the compound, how does the survival read?
A: 74% (inactive)

Q: With CSc1nc(NNC(=O)c2ccco2)c2c3c(sc2n1)COC(C)(C)C3 as the compound, how does the survival read?
A: 81% (inactive)

Q: For CCc1cccc(NC(=O)CSc2ncc3c(n2)-c2ccccc2N(CC)S3(=O)=O)c1, which survival is on record?
A: 101% (inactive)

Q: For COc1cccc(NS(=O)(=O)c2ccc3[nH]cc(C(=O)NC(C)c4ccccc4)c(=O)c3c2)c1 (configuration not stated), which survival is on record?
A: 37% (active)

Q: With COc1cc(C(=O)N2CCC(c3nc4ccccc4o3)CC2)cc(OC)c1OC as the compound, how does the survival read?
A: 91% (inactive)

Q: COc1ccc(C(=O)Nc2cc(C)c(O)c(-c3nc4ccccc4s3)c2)cc1OC was tested. Which survival did it give?
A: 51% (inactive)

Q: With COc1ccc(CNC(=O)C2CCN(S(=O)(=O)N3CCC(C)CC3)CC2)c(OC)c1 as the compound, how does the survival read?
A: 89% (inactive)

Q: How did the survival turn out when COc1cc(Nc2nc(SCc3ccccc3F)nc3ccccc23)cc(OC)c1 was run?
A: 118% (inactive)

Q: Which survival does the source give for COc1ccc2oc(-c3cccc(NC(=O)c4cc([N+](=O)[O-])ccc4N4CCOCC4)c3)nc2c1 here?
A: 49% (inactive)

Q: How did the survival turn out when CC1CCCN(c2nc3nonc3nc2Nc2cccc(Cl)c2)C1 (configuration not stated) was run?
A: 0% (active)

Q: With O=C(O)c1nnc(Cl)c2ccccc12 as the compound, how does the survival read?
A: 91% (inactive)

Q: Which survival does the source give for CCN(CC)c1ncnc(Cl)c1Cc1ccc(OC)cc1 here?
A: 105% (inactive)

Q: With CCN(CC)CCCNC(=O)c1c(C)oc2ncn(CC(C)C)c(=O)c12 as the compound, how does the survival read?
A: 70% (inactive)

Q: CCc1ccc(C2=C(C)C(N3CCC(C(=O)NCc4ccccc4)CC3)=NS2(=O)=O)cc1 was tested. Which survival did it give?
A: 89% (inactive)

Q: With Cc1nc(CC(=O)Nc2cccc(C)c2C)cs1 as the compound, how does the survival read?
A: 39% (active)

Q: How did the survival turn out when COc1ccc(C2=NS(=O)(=O)N(C)C(C(=O)Nc3ccc(OC(F)(F)F)cc3)=C2)cc1 was run?
A: 48% (active)

Q: How did the survival turn out when Cc1ccccc1OCC(=O)N(Cc1ccc(C(C)C)cc1)C1CCS(=O)(=O)C1 (configuration not stated) was run?
A: 31% (active)

Q: Which survival does the source give for COC(=O)C1(C)NC(c2ccccc2C)C2C(=O)N(C)C(=O)C21 (configuration not stated) here?
A: 54% (active)

Q: With CCn1c(SCC(=O)c2ccccc2)nnc1-c1cccc(Cl)c1 as the compound, how does the survival read?
A: 39% (active)

Q: How did the survival turn out when CCn1ccc2c(OCC(=O)Nc3ccccc3C(F)(F)F)cccc2c1=O was run?
A: 85% (inactive)

Q: For COc1cc(NC(=O)CCN2CCN(c3ccccc3)CC2)cc(OC)c1, which survival is on record?
A: 150% (inactive)

Q: With COc1cccc(Cn2nnc3c(=O)[nH]c(C4CCN(C(=O)c5ccccc5Cl)CC4)nc32)c1 as the compound, how does the survival read?
A: 14% (active)

Q: Cc1ccc2nc(-c3c[nH]c4ccccc34)c(Nc3ccccc3)n2c1 was tested. Which survival did it give?
A: 78% (inactive)

Q: With CC1CCN(c2nnc(-n3cccc3CNc3cccc(F)c3)s2)CC1 as the compound, how does the survival read?
A: 93% (inactive)

Q: Which survival does the source give for Cc1ccc(-c2c(C(=O)NCc3ccc(F)cc3)oc(=O)c3ccccc23)cc1 here?
A: 57% (inactive)

Q: With COc1ccc(OC)c(CC2C(=O)Nc3ccc(Br)cc32)c1 (configuration not stated) as the compound, how does the survival read?
A: 72% (inactive)

Q: For Nc1ccc2oc(-c3ccccc3Br)nc2c1, which survival is on record?
A: 87% (inactive) and 39% (active)

Q: How did the survival turn out when CCOC(=O)c1oc2c(c1C)-c1nn(Cc3ccc(Cl)cc3)cc1CC2 was run?
A: 16% (active)

Q: Which survival does the source give for O=C(NCc1ccc2c(c1)CCN2C(=O)c1ccncc1)c1ccccc1F here?
A: 117% (inactive)

Q: How did the survival turn out when CC(C)Oc1ccc(CNC(=O)c2ccc(CS(=O)Cc3ccccc3Cl)o2)cc1 (configuration not stated) was run?
A: 109% (inactive)

Q: Which survival does the source give for Cc1nc2ccc(NC(=O)C3CC3)cc2c(=O)n1Cc1ccc(F)cc1 here?
A: 74% (inactive)

Q: Cc1ccc(OC(C)C(=O)N2CCN(CCc3ccncc3)CC2)cc1C (configuration not stated) was tested. Which survival did it give?
A: 52% (inactive)

Q: With Cc1sc(-c2cc3c([nH]c2=O)CC(c2ccccc2)CC3=O)nc1-c1ccc(Cl)cc1 (configuration not stated) as the compound, how does the survival read?
A: 73% (inactive)

Q: For O=C(Nc1nc2c(F)cc(F)cc2s1)c1ccc(S(=O)(=O)N2CCc3ccccc32)cc1, which survival is on record?
A: 115% (inactive)

Q: For O=[N+]([O-])c1cc(-c2nc(-c3ccccn3)no2)ccc1NCc1ccccc1, which survival is on record?
A: 39% (active)

Q: How did the survival turn out when CCc1ccc(NC(=O)N(Cc2cn(CC)c3ccccc23)C2CCCCC2)cc1 was run?
A: -13% (active)

Q: COc1ccc(-c2nsc(NC(=O)COc3ccc(C)c(C)c3)n2)cc1 was tested. Which survival did it give?
A: 65% (inactive)

Q: How did the survival turn out when O=C1CCCC/C1=N\Nc1ccc(N2CCCCC2)cc1 was run?
A: 90% (inactive)

Q: With CC(=O)c1c(C)n(-c2cccc(Cl)c2)c2ccc(OC(=O)c3ccccc3)cc12 as the compound, how does the survival read?
A: 77% (inactive)

Q: With Cc1ccccc1OC(=O)c1nc(SCc2ccccc2F)ncc1Cl as the compound, how does the survival read?
A: 107% (inactive)

Q: CCOc1ccc(CCNc2ncnc3onc(-c4ccc(Cl)cc4)c23)cc1 was tested. Which survival did it give?
A: 76% (inactive)

Q: For COc1cc(Cl)c(C)cc1Nc1c2c(nc3ccccc13)CCC2, which survival is on record?
A: 70% (inactive)

Q: How did the survival turn out when COc1ccc(OC)c(CNC(=O)CCn2c(=O)c3cccn3c3ccc(F)cc32)c1 was run?
A: 58% (inactive)

Q: Cc1cccc(NC(=O)C2CCN(S(=O)(=O)c3cccc4nsnc34)CC2)c1 was tested. Which survival did it give?
A: 84% (inactive)

Q: With CC1Cc2ccccc2N1C(=O)CSc1nnnn1Cc1ccccc1 (configuration not stated) as the compound, how does the survival read?
A: 91% (inactive)

Q: COc1ccc(CNC(=O)CC(c2ccc(OC)c(OC)c2)N2Cc3ccccc3C2=O)cc1 (configuration not stated) was tested. Which survival did it give?
A: 87% (inactive)

Q: OCCNc1nc2ccccc2n1CCOc1ccccc1 was tested. Which survival did it give?
A: 68% (inactive)

Q: Which survival does the source give for CCOC(=O)c1cc2ccccc2[nH]c1=O here?
A: 82% (inactive)

Q: For Cc1ccc2c(c1)N(C(=O)N1CCC(C(=O)NC3CCCCCC3)CC1)CC(C)O2 (configuration not stated), which survival is on record?
A: 72% (inactive)

Q: For Cc1ccc(NC(=O)Cn2c(=O)n(CCc3ccccc3)c(=O)c3c4c(sc32)CCCC4)c(C)c1, which survival is on record?
A: 92% (inactive)

Q: CCCNC(=O)c1cnc2sc(N3CCCCC3)nn2c1=O was tested. Which survival did it give?
A: 99% (inactive)

Q: CN(C)CCNc1ccc(Cl)nn1 was tested. Which survival did it give?
A: 96% (inactive)

Q: With COC(=O)c1sc(N2C(=O)c3oc4cc(C)c(C)cc4c(=O)c3C2c2ccccc2F)nc1C (configuration not stated) as the compound, how does the survival read?
A: 70% (inactive)

Q: For Cc1ccc(-n2ncc3c(NC(C)c4ccccc4)ncnc32)cc1 (configuration not stated), which survival is on record?
A: 94% (inactive)
